Where “and” joins values, the source holds several entries; their conditions need not be identical. Equal entries are not always repeated. Records with an inconclusive call do not appear. More than one record can exist for a structure, and the calls need not agree. Calls of active or inactive are those of the source. How the source made its calls: active means hit-call score of the fitted dose curve at least 0.9, where 1 is the maximum; inconclusive means response in the unintended direction; inactive means score below 0.9.
Tests used:
[1] = biological target: human Muscarinic, M4 Receptor, CHRM4 (gene 1132) (UniProt P08173); assay: NVS_GPCR_hM4: NovaScreen (NVS) G Protein-Coupled Receptor Assay for human Muscarinic, M4 Receptor (AID 2283274)
Summary of the method: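 Cell-free radioligand displacement using CHO-derived human M4 receptor protein, 1 h after dosing; bound radioactivity by filtration and scintillation counting. Primary screen single 25 uM duplicate, actives followed in concentration series.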

[2] = biological target: rat Adrenergic, Alpha 1, Non-selective Receptor (Adra1), Adra1a (gene 29412) (UniProt P43140); assay: NVS_GPCR_rAdra1_NonSelective: NovaScreen (NVS) G Protein-Coupled Receptor Assay for rat Adrenergic, Alpha 1, Non-selective Receptor (Adra1) (AID 2283289)
Summary of the method: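 Rat forebrain membranes; radioligand displacement read by filter-based scintillation counting 1 h after dosing. Primary screen in duplicate at 25 uM; hits (e.g. ≥30% inhibition) rerun as concentration–response to 50 uM max. Fitted versus DMSO.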

[3] = biological target: human Purinergic Receptor P2Y, P2RY1 (gene 5028) (UniProt P47900); assay: NVS_GPCR_hPY2: NovaScreen (NVS) G Protein-Coupled Receptor Assay for human Purinergic Receptor P2Y (AID 2283281)
Summary of the method: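 Cell-free radioligand binding using U937-derived protein, 1 h after dosing, filter-based scintillation counting. Screened in duplicate at 25 uM; actives rerun as concentration-response up to 50 uM; loss of signal versus DMSO.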

[4] = biological target: human Leukotriene B4 Receptor 1 (LTB4-BLT1), LTB4R (gene 1241) (UniProt Q15722); assay: NVS_GPCR_hLTB4_BLT1: NovaScreen (NVS) G Protein-Coupled Receptor Assay for human Leukotriene B4 Receptor 1 (LTB4-BLT1) (AID 2283271)
Summary of the method: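 Radioligand displacement binding on receptor extracted from human neutrophils, cell-free, 1 h after dosing; filter-based scintillation counting. Primary screen in duplicate at 25 uM, actives retested in concentration-response up to 50 uM; loss of signal versus DMSO.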

[5] = biological target: Muscarinic acetylcholine receptor M2 (Homo sapiens) (UniProt P08172); assay: NVS_GPCR_hM2: NovaScreen (NVS) G Protein-Coupled Receptor Assay for human Muscarinic, M2 Receptor (AID 2283273)
Summary of the method: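 CHO membrane prep, radioligand + test compound, 1 h; filtration, scintillation count. Screen 25 uM duplicate → conc. series for actives. Readout: decrease in binding vs DMSO control.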

[6] = biological target: Neuropeptide Y receptor type 2 (Homo sapiens) (UniProt P49146); assay: NVS_GPCR_hNPY2: NovaScreen (NVS) G Protein-Coupled Receptor Assay for human Neuropeptide Receptor Y2 (NPY2) (AID 2283277)
Summary of the method: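 Radioligand binding on membranes extracted from SK-N-MC cells, cell-free, read 1 h after dosing by filter-based scintillation counting. Loss of signal vs DMSO. Primary screen in duplicate at 25 uM; actives followed up in concentration-response up to 50 uM.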

[7] = biological target: rat Serotonin, 5-Hydroxytryptamine Receptor 1 (5HT1), Non-Selective Binding, Htr1a (gene 24473) (UniProt P19327); assay: NVS_GPCR_r5HT1_NonSelective: NovaScreen (NVS) G Protein-Coupled Receptor Assay for rat Serotonin, 5-Hydroxytryptamine Receptor 1 (5HT1), Non-Selective Binding (AID 2283286)
Summary of the method: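 Rat cortical membranes, radioligand displacement, 1 h incubation, read by filter scintillation. Primary screen in duplicate at 25 uM. Hits (e.g. ≥30% inhibition) went to concentration-response up to 50 uM, fitted as loss of binding versus DMSO.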

[8] = biological target: human Endothelin Receptor Type B (ETB), EDNRB (gene 1910) (UniProt P24530); assay: NVS_GPCR_hETB: NovaScreen (NVS) G Protein-Coupled Receptor Assay for human Endothelin Receptor Type B (ETB) (AID 2283267)
Summary of the method: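 Human astrocytoma cell membranes; radioligand competitive binding read by filter scintillation counting 4 hours after dosing. Single-concentration duplicate screen at 25 uM, then singleton concentration-response up to 50 uM; loss of signal versus DMSO.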

[9] = biological target: D(1A) dopamine receptor (Homo sapiens) (UniProt P21728); assay: NVS_GPCR_hDRD1: NovaScreen (NVS) G Protein-Coupled Receptor Assay for human Dopamine Receptor D1 (DRD1) (AID 2283269)
Summary of the method: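 Extracted HEK293 DRD1 is incubated 1 h with compound and a tritiated or iodinated radioligand, then filtered and counted. Screening runs 25 uM in duplicate with on-plate positive and negative controls.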

[10] = biological target: Muscarinic acetylcholine receptor M3 (Homo sapiens) (UniProt P20309); assay: NVS_GPCR_hM3: NovaScreen (NVS) G Protein-Coupled Receptor Assay for human Muscarinic, M3 Receptor (AID 2283272)
Summary of the method: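 Radioligand displacement binding on human M3 receptor in CHO-derived membranes, 1 h incubation, filter-based scintillation counting. Primary screen in duplicate at 25 uM; actives followed up in concentration series; loss of signal versus DMSO.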

[11] = biological target: human Neuropeptide Receptor Y1 (NPY1), NPY1R (gene 4886) (UniProt P25929); assay: NVS_GPCR_hNPY1: NovaScreen (NVS) G Protein-Coupled Receptor Assay for human Neuropeptide Receptor Y1 (NPY1) (AID 2283276)
Summary of the method: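 Cell-free radioligand binding using receptor extracted from SK-N-MC cells, 1 h incubation, filter-based scintillation counting. Primary screen single concentration 25 uM in duplicate; actives followed in concentration series. Loss of bound signal scored versus DMSO.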

[12] = biological target: human Neurokinin, NK2 Receptor, TACR2 (gene 6865) (UniProt P21452); assay: NVS_GPCR_hNK2: NovaScreen (NVS) G Protein-Coupled Receptor Assay for human Neurokinin, NK2 Receptor (AID 2283278);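 further: actives reduce bound radioligand signal relative to DMSO baseline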
Summary of the method: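 Test chemicals displace a radioligand from receptor prepared from CHO cells in a cell-free format, read after 4 hours by scintillation counting on filters. Screening starts at 25 uM in duplicate, and active chemicals then go to concentration series.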

[13] = biological target: human Opioid Receptor Delta 1 (Opiate D1), OPRD1 (gene 4985) (UniProt P41143); assay: NVS_GPCR_hOpiate_D1: NovaScreen (NVS) G Protein-Coupled Receptor Assay for human Opioid Receptor Delta 1 (Opiate D1) (AID 2283280)
Summary of the method: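 Radioligand displacement on membranes from CHO cells expressing the receptor, read by filter scintillation counting 1 h after dosing. Duplicate single-point screen at 25 uM, then concentration series for actives; loss of signal versus DMSO.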

[14] = biological target: human Thromboxane A2 Receptor (TXA2), TBXA2R (gene 6915) (UniProt P21731); assay: NVS_GPCR_hTXA2: NovaScreen (NVS) G Protein-Coupled Receptor Assay for human Thromboxane A2 Receptor (TXA2) (AID 2283282);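 further: actives reduce bound radioligand signal relative to DMSO baseline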
Summary of the method: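 Cell-free radioligand binding with human platelet-derived receptor; 1 h after dosing, filter-based scintillation counting, loss of signal vs DMSO. Primary screen in duplicate at 25 uM.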

[15] = biological target: human Orphanin, Opioid Related Nociceptin Receptor 1 (ORL1), OPRL1 (gene 4987) (UniProt P41146); assay: NVS_GPCR_hORL1: NovaScreen (NVS) G Protein-Coupled Receptor Assay for human Orphanin, Opioid Related Nociceptin Receptor 1 (ORL1) (AID 2283283)
Summary of the method: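 Filter-based radioligand displacement with receptor extracted from HEK293 cells, read 1 hour after dosing by scintillation counting. Duplicate single-point screen at 25 uM; qualifying chemicals then run in concentration-response to 50 uM, analysed relative to DMSO.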

[16] = biological target: human Vasopressin 1A Receptor (V1A), AVPR1A (gene 552) (UniProt P37288); assay: NVS_GPCR_hV1A: NovaScreen (NVS) G Protein-Coupled Receptor Assay for human Vasopressin 1A Receptor (V1A) (AID 2283284)
Summary of the method: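 Cell-free radioligand displacement on human platelet preparations, 1.5 h incubation, filter-based scintillation counting. Chemicals first tested in duplicate at 25 uM; actives then run in concentration-response up to 50 uM, loss of signal fitted against DMSO.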

[17] = biological target: mouse Cholecystokinin, CCK1 Receptor (CCKA), Cckar (gene 12425) (UniProt O08786); assay: NVS_GPCR_mCCKAPeripheral: NovaScreen (NVS) G Protein-Coupled Receptor Assay for mouse Cholecystokinin, CCK1 Receptor (CCKA) (AID 2283285)
Summary of the method: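 Radioligand competitive displacement on mouse pancreatic membranes, 2 h incubation; filter-based scintillation counting, loss of signal versus DMSO. Single-concentration screen at 25 uM in duplicate, actives retested in concentration-response up to 50 uM.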

[18] = system: 5-hydroxytryptamine receptor 2C (pig); assay: NVS_GPCR_p5HT2C: NovaScreen (NVS) G Protein-Coupled Receptor Assay for pig Serotonin, 5-Hydroxytryptamine Receptor 2C (5HT2C) (AID 2283288)
Summary of the method: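 Pig choroid plexus membranes; radioligand competitive binding, filter-based scintillation counting, read 1 h after dosing. Primary screen in duplicate at 25 uM; actives then run as concentration series; loss of signal versus DMSO baseline.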

[19] = system: rabbit Platelet Activating Factor Receptor (PAF), gene 100354046; assay: NVS_GPCR_rabPAF: NovaScreen (NVS) G Protein-Coupled Receptor Assay for rabbit Platelet Activating Factor Receptor (PAF) (AID 2283287)
Summary of the method: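 Rabbit platelet membrane preparation; radioligand displacement read by filter-based scintillation counting 1 h after dosing, loss of signal versus DMSO. Primary screen in duplicate at 25 uM, actives followed up in concentration series.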

D(1A) dopamine receptor (Homo sapiens), sequence (P21728 whole entry, looked up): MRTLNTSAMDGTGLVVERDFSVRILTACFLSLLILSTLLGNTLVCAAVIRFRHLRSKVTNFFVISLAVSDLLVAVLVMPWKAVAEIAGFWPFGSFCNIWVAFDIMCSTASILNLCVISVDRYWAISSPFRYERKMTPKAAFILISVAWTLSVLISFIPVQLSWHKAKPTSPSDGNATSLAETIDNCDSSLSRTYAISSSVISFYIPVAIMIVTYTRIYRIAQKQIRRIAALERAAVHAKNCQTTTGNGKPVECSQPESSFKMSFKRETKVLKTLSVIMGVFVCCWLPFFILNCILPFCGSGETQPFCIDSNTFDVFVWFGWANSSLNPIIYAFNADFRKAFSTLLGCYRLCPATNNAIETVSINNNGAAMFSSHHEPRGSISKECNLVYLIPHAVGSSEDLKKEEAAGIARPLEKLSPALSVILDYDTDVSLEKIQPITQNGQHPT
Neuropeptide Y receptor type 2 (Homo sapiens), sequence (P49146 whole entry, looked up): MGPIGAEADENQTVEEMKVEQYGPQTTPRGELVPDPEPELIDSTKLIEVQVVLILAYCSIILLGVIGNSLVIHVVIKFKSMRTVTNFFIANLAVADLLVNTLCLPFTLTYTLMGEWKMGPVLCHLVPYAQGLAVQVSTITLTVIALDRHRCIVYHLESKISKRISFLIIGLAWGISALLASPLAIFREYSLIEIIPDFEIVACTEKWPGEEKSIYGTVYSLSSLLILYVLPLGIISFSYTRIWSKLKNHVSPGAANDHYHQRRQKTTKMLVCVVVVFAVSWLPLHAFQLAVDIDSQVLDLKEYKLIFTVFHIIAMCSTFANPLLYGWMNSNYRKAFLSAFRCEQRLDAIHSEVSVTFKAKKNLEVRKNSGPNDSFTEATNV
human Neurokinin, NK2 Receptor, TACR2 (gene 6865), sequence (P21452 whole entry, looked up): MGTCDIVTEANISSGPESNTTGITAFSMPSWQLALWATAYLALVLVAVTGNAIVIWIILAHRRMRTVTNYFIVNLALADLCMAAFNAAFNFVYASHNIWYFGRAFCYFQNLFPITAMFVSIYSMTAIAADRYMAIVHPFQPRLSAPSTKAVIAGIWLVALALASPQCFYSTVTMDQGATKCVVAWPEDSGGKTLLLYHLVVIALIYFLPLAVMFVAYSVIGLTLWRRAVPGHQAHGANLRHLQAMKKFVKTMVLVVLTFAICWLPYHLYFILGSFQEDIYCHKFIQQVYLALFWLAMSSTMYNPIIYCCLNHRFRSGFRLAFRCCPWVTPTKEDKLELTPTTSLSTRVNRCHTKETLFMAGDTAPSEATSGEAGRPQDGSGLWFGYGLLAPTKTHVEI
human Opioid Receptor Delta 1 (Opiate D1), OPRD1 (gene 4985), sequence (P41143 whole entry, looked up): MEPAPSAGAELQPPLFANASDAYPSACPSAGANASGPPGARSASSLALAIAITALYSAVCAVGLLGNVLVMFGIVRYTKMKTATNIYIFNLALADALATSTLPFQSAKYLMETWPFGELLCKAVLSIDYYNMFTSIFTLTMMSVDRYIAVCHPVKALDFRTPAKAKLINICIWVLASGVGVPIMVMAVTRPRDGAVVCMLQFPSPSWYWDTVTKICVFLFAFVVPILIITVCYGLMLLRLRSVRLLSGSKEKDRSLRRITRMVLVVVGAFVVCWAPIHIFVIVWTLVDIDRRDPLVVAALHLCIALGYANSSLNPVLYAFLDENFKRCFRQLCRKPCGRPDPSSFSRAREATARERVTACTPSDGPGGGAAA
human Muscarinic, M4 Receptor, CHRM4 (gene 1132), sequence (P08173 whole entry, looked up): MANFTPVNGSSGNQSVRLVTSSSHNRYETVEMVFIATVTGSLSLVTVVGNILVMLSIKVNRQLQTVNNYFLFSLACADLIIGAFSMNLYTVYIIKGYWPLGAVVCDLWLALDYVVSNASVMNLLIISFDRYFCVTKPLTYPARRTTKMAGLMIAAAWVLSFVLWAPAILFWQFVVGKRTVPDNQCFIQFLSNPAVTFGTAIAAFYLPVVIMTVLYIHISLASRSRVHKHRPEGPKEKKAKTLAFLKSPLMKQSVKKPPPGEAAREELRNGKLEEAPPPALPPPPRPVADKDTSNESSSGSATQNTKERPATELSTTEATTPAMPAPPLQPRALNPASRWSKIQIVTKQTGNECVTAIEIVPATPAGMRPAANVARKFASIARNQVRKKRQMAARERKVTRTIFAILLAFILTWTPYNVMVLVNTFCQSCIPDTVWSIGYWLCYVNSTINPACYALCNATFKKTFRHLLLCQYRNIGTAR
human Leukotriene B4 Receptor 1 (LTB4-BLT1), LTB4R (gene 1241), sequence (Q15722 whole entry, looked up): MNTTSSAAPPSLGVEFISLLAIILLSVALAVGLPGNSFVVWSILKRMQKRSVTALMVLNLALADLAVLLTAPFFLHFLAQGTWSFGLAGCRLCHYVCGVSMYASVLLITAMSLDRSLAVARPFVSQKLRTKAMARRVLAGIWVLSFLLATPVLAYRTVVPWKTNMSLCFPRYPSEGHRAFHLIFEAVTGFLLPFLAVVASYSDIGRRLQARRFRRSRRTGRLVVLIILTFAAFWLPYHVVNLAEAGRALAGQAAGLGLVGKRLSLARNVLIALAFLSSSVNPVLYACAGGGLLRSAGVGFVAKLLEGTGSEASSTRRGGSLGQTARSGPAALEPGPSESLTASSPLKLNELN
human Thromboxane A2 Receptor (TXA2), TBXA2R (gene 6915), sequence (P21731 whole entry, looked up): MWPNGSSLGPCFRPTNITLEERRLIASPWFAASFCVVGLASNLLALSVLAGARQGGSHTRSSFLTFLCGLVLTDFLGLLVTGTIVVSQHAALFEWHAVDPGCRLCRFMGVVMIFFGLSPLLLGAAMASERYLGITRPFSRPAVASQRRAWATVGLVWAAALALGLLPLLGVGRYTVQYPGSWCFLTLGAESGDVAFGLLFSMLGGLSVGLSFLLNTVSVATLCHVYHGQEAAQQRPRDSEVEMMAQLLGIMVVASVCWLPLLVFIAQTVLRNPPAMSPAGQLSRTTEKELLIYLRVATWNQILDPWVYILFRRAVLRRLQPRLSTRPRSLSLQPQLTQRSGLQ
mouse Cholecystokinin, CCK1 Receptor (CCKA), Cckar (gene 12425), sequence (O08786 whole entry, looked up): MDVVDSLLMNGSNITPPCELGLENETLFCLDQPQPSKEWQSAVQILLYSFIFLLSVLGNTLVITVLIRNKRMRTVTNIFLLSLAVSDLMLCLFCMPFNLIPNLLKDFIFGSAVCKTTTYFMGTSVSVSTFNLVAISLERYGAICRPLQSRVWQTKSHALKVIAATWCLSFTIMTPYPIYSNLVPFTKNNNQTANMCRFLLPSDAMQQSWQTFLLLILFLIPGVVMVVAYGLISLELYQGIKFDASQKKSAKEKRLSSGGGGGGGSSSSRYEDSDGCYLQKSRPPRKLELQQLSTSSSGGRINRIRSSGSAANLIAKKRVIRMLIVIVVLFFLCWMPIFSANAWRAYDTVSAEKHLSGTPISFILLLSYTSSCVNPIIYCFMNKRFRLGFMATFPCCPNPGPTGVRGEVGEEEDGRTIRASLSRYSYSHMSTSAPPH
Muscarinic acetylcholine receptor M3 (Homo sapiens), sequence (P20309 whole entry, looked up): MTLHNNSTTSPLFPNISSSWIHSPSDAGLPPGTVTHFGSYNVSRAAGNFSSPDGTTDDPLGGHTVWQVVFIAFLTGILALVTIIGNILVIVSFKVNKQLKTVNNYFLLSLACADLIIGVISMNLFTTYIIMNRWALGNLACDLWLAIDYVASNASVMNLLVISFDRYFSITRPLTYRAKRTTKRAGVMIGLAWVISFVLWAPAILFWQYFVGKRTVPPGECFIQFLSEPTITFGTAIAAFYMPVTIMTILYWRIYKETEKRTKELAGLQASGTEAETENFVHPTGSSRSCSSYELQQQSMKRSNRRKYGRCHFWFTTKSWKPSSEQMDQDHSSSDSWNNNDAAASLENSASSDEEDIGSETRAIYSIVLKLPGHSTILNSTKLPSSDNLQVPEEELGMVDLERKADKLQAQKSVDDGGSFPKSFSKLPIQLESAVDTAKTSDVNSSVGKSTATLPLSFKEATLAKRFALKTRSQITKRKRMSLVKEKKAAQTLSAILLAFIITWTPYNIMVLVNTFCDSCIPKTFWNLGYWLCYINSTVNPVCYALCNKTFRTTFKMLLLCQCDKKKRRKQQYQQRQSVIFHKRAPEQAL
human Purinergic Receptor P2Y, P2RY1 (gene 5028), sequence (P47900 whole entry, looked up): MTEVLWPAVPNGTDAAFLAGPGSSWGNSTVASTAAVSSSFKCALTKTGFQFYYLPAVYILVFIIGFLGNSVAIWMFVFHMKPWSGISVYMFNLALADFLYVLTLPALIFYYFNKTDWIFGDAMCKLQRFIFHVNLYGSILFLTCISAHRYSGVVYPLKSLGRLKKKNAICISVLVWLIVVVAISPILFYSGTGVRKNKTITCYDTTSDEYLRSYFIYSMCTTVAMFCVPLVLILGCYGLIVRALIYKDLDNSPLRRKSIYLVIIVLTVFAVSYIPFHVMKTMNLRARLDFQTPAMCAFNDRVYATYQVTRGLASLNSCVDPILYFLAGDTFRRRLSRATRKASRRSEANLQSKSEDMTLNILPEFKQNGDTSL
rat Adrenergic, Alpha 1, Non-selective Receptor (Adra1), Adra1a (gene 29412), sequence (P43140 whole entry, looked up): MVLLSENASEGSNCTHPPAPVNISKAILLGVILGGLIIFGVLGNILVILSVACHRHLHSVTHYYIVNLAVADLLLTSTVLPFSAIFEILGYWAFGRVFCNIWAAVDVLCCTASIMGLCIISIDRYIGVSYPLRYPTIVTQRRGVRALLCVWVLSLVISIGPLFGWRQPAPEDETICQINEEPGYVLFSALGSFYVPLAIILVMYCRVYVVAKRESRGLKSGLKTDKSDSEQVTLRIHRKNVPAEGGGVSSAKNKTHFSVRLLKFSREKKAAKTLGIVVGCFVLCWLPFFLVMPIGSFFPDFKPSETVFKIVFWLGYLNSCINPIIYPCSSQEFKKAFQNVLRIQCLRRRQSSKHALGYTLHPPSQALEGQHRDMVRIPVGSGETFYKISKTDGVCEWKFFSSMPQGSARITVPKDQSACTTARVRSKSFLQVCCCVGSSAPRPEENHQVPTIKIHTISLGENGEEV

With O=S1OCC2C(CO1)C1(Cl)C(Cl)=C(Cl)C2(Cl)C1(Cl)Cl (stereo not drawn) the outcome [1] was “inactive”.
With ClC1C(Cl)C(Cl)C(Cl)C(Cl)C1Cl (stereo not drawn) the outcome [2] was “inactive”.
With CC(C)(C)C(O)C(Oc1ccc(Cl)cc1)n1cncn1 (stereo not drawn) the outcome [3] was “inactive”.
For COP(=S)(OC)Oc1ccc([N+](=O)[O-])cc1, the outcome [4] was “inactive”, the outcome [5] was “inactive” and the AC50 [1] was 12.1 µM (active). For the same compound, the AC50 [6] was 0.043 µM (active) and the outcome [7] was “inactive”.
For Oc1ccc(Cl)cc1Cc1ccccc1, the outcome [8] was “inactive”, the AC50 [9] was 33 µM (active) [middle of 6 runs] and the AC50 [10] was 39.4 µM (active). The outcome [10] was “inactive”, the outcome [5] was “inactive” and the AC50 [1] was 31.8 µM (active) and 25.2 µM (active). For the same compound, the outcome [1] was “inactive”, the outcome [11] was “inactive” and the AC50 [12] was 29.2 µM (active) [middle of 6 runs]. For the same compound, the AC50 [13] was 25.2 µM (active) and 13.3 µM (active), the AC50 [14] was 7.86 µM (active) and 5.43 µM (active) and the outcome [14] was “inactive”. For the same compound, the AC50 [15] was 25.2 µM (active) and 47 µM (active), the outcome [16] was “inactive” and the AC50 [17] was 25.2 µM (active) [middle of 5 runs]. The AC50 [18] was 12.6 µM (active) [middle of 4 runs].
In the case of CC[C@H](C)[C@H]1O[C@]2(C=C[C@@H]1C)C[C@@H]1C[C@@H](C/C=C(\C)[C@@H](O[C@H]3C[C@H](OC)[C@@H](O[C@H]4C[C@H](OC)[C@@H](O)[C@H](C)O4)[C@H](C)O3)[C@@H](C)/C=C/C=C3\CO[C@@H]4[C@H](O)C(C)=C[C@@H](C(=O)O1)[C@]34O)O2 (tested in a mixture with another compound), the AC50 [12] is reported as 6.9 µM (active).
In the case of CC(C)OC(=O)Nc1cccc(Cl)c1, the AC50 [17] is reported as 15.7 µM (active) and the outcome [2] is reported as “inactive”.
CCOc1nc(NC)nc(NC(=O)NS(=O)(=O)c2ccccc2C(=O)OC)n1 was tested, and the outcome [19] was “inactive”.
With Cc1cc(C)nc(NC(=O)NS(=O)(=O)c2ccccc2C(=O)OC2COC2)n1 the outcome [13] was “inactive” and the outcome [19] was “inactive”.
O=S(=O)(O)C(F)(F)C(F)(F)C(F)(F)C(F)(F)C(F)(F)C(F)(F)C(F)(F)C(F)(F)F was tested, and the AC50 [4] was 30.1 µM (active) [middle of 4 runs], the outcome [6] was “inactive” and the outcome [12] was “inactive”. The outcome [13] was “inactive”, the AC50 [3] was 15.8 µM (active) and the AC50 [14] was 15.8 µM (active) [middle of 4 runs]. For the same compound, the outcome [14] was “inactive” and the outcome [19] was “inactive”.

— PubChem BioAssay (EPA / NIEHS)
